Results from PubChem BioAssay.
Inconclusive results are not listed. Unmarked numbers belong to inactive results. Active and inactive are the calls of the source.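 The calls were made as follows: active = cell viability at or below a set limit in both duplicate runs, the limit being the all-compound median minus 4 SD (cut at about 23% in these data, passing the limit was not always enough); inconclusive = no clear call, values can overlap the other calls; inactive = the rest.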

Assay: growth suppression of beta-catenin knockout HCT116, pilot screen, human colon tumor cells (AID 823);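 also: 0% = wells killed by 20 µM Hyamine and 100% = untreated DMSO cell wells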
Details: CellTiter-Glo, 60 h, at 10 µM, active compounds read low

Compound	viability
O=C(NCCN1CCCCCC1)c1ccc(CS(=O)(=O)c2ccc(Br)cc2)o1	78%
Cc1ccc(S(=O)(=O)NCCOC(=O)Nc2sc(=S)n(C)c2C)cc1	115%
COc1ccccc1CC(=O)Nc1ccc(OC)c(OC)c1	101%
CCN(CC)C(=O)C1CCCc2c1[nH]c1ccc(Cl)cc21 (stereo not given)	66.5%
CCOC(=O)N1CCC(NC(=O)C2CCCN(C(=O)c3cc4sccc4n3C)C2)CC1 (stereo not given)	96.7%
CCOC(=O)c1[nH]c(C)c(C(=O)Nc2ccc(Cl)cc2)c1C	96.7%
O=C(NC(=O)c1cccc(F)c1)OC[C@@H]1CCCN2CCCC[C@H]12	99.4%
COc1ccccc1-n1c(=O)[nH]c2c(C(N)=O)nc(-c3cccnc3)nc21	72.9%
CC1(C)CC(=O)c2cnc(NC(=O)Cc3ccc(Cl)cc3)nc2C1	94.4%
CC(C)(NC(=O)N1CCCC1)c1cccc(C(C)(C)NC(=O)N2CCCC2)c1	100%
COc1ccc(NC(=O)C2CCCN(S(=O)(=O)c3cccc4cccnc34)C2)cc1OC (stereo not given)	80.3%
CCOc1ccc(CCN2C(=O)C3C4C=CC(C4)C3C2=O)cc1OCC (stereo not given)	102%
COc1ccc(S(=O)(=O)N2CCN(c3ccc(C)cc3C)CC2)cc1OC	50.6%
O=C(C1CCN(c2nnc(-n3cccc3)s2)CC1)N1CCc2ccccc2C1	97%
CCOc1cc(C2C3=C(CCCC3=O)N(C)C3=C2C(=O)CCC3)cc(Cl)c1O	96.1%
O=C(OCN1C(=O)c2ccccc2C1=O)C1CCCCC1	90.2%
Cc1ccc2cccc(SCC(=O)N3CCOCC3)c2n1	98.9%
c1ccn2c(SCc3ccc4c(c3)OCCO4)nnc2c1	96.6%
c1ccc(C(Cc2nc(-c3ccccn3)no2)c2ccccc2)cc1	89.7%
COC(=O)C(C)Sc1nnc2n(-c3cccc(C)c3)c(=O)c3c4c(sc3n12)CCCC4 (stereo not given)	89.5%

Compound	viability
Cc1ccc(-c2noc(CN3C(C)CCCC3C)n2)cc1 (stereo not given)	98.8%
CCn1c(SCC(=O)Nc2ccc(Cl)cc2)nnc1C1CC1	102%
COc1ccc(C2CC(c3ccco3)n3ncnc3N2)cc1 (stereo not given)	97.7%
COc1ccc(NC(=O)c2cc(C3CC3)on2)c(OC)c1	101%
COc1cc(OC)c2c(c1)OC(c1ccc(OC)c(OC)c1)C(O)C2=O (stereo not given)	101%
N#CCCN(Cc1cccnc1)C(=O)Nc1ccc(Cl)c(Cl)c1	95.3%
O=C(c1cccc(F)c1)N1CCc2ccccc21	86.3%
COc1ccc(NC(=O)C2CCCCN2S(=O)(=O)c2ccc(F)cc2)cc1 (stereo not given)	83.5%
CCN(CC)C(=O)Cn1ncc2c1-c1ccccc1OC2	105%
Cn1c(=O)oc2cc(S(=O)(=O)NC3CCN(Cc4ccccc4)CC3)ccc21	92%
COCCOC(=O)c1[nH]c2c(c1C)C(=O)CC(c1ccco1)C2 (stereo not given)	18.9% (active)
COc1ccccc1NC(=O)N(C1CCCC1)C1CCN(C(C)=O)CC1	92.4%
COc1cc(C(=O)Nc2cccc(-c3nncn3C)c2)cc(OC)c1OC	91.4%
CCCCN(CC)CCNC(=O)c1cc2c(C)nc3ccccc3c2o1	75%
Clc1ccc(SCCCCn2ccnc2)cc1	64.8%
CCOC(=O)N1CCC(N2C(=O)c3ccccc3C2Nc2cc(Cl)c(OC)cc2OC)CC1 (stereo not given)	77.8%
O=C(Cn1nc(Cc2cccnc2)c2ccccc2c1=O)NCC1CCCO1 (stereo not given)	105%
CCn1cc(SCC(=O)NCC2CCCO2)c2ccccc21 (stereo not given)	94.8%
Cc1noc(C)c1S(=O)(=O)N1CCN(Cc2ccc3c(c2)OCO3)CC1	95.3%
CCOC(=O)c1ccc(N2Cc3cc(C)c(C)cc3C2)cc1O	107%
